Assay outcomes: PubChem BioAssay, National Center for Advancing Translational Sciences (NCATS)
Six1-Eya2 inh: blocks human Six1 binding to Eya2 | AlphaScreen GST-Six1/His-Eya2 binding, biochemical; active compounds read low | actives 0.56% (n = 360,000) | activity change, % (no concentration beside the values) | Q15475+O00167
Target sequence (O00167 whole entry, looked up): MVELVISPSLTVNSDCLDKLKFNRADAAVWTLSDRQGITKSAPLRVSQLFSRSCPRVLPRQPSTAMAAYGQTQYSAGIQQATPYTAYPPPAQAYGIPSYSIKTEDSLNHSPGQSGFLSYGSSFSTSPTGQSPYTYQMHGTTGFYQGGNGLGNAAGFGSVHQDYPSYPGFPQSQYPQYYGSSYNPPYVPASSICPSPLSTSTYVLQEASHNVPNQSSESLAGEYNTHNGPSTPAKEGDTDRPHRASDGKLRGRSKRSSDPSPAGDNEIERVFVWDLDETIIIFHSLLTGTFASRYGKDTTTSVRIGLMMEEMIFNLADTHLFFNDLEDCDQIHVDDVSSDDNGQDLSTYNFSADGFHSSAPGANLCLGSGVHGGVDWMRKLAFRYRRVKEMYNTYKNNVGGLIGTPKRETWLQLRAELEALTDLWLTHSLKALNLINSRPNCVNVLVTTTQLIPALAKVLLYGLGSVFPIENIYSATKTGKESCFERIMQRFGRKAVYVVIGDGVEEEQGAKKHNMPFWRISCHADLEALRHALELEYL
Target sequence (Q15475 whole entry, looked up): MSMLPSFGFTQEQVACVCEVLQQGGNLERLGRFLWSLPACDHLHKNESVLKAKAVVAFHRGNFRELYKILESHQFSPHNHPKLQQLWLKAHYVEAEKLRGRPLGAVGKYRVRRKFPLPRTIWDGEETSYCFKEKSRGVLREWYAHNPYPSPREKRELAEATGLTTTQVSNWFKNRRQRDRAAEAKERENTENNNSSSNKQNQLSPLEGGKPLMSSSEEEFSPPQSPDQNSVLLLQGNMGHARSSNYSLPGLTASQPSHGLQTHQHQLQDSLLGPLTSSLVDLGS
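GST-Six1 + His-Eya2 (5X stock: 250/500 nM); Tris pH 8.0, 300 mM NaCl, 0.05% BSA, 0.02% Tween 20; GSH donor/Ni acceptor beads; 1 h 37 °C dark; AlphaScreen readout.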
Akt phos inh: inhibitors of Akt phosphorylation. Neuro2A IGF-stimulated pAkt S473 HTRF, 20 min; active compounds read low. activity change, % for hits at 50 µM. actives 0.32% (n = 360,000). AID 651550; in the data active means activity change below about -80%; inconclusive means mostly about -51% to -80%
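Neuro2A cells (4,500/well, DMEM with 0.5% FBS) were treated with compound at a single 50 µM final concentration, stimulated with 6 nM IGF for 20 min at 37 °C, and lysed. Phospho-Akt Ser473 was read by HTRF as 665/615 ratio ×10^4.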
CtBP-E1A blk: CtBP/E1A binding inhibition; AlphaScreen GST-E1A/His-CtBP binding, 1536-well; active compounds read low; activity change, % (concentration not given with the values); actives 0.49% (n = 340,000); AID 651724
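Steps: dispense buffer (Tris pH 8.0, NaCl 300 mM, TCEP 1 mM, BSA, Tween 20); add 5X protein mix (GST-E1A, His-CtBP, 125 nM each); pin 23 nL compound; 2 h at 37 °C, dark; add 5X beads (50 ug/mL); 1 h; read.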
CCT chaperon mod: modulators of cytosolic chaperonin (CCT/TRiC) activity; purified chaperonin ATPase assay, HTRF ADP detection, 30 min; actives 0.3% (n = 360,000); activity change, % (test concentration not listed), hits read low; in the data active means activity change below about -30%
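Nucleotide hydrolysis assay: TRiC at 20–40 nM final (set by batch activity) with 10 uM ATP, 30 min at 37 °C, in presence of 76 uM compound. Detection by competitive ADP HTRF, 30 min ambient.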
Each line names hits and unclear results; the compound was inactive in the other large screens. An excerpt weighted towards active compounds, which were near 1.3% of everything screened. Unless noted, no stated cut-off is given here; in the data, active means activity change below about -65%; inconclusive means mostly about -30% to -63%; inactive means weaker than that.

COc1ccc(S(=O)(=O)N(C)CC(=O)NC2CCCC2)cc1Cl	Akt phos inh -110%
CCc1nc2c(OCCOc3ccc(F)cc3)cccn2c1N(C)C(=O)C(C)C	none
CN(C(=O)CSc1nncn1-c1ccccc1)c1ccccc1	none
CCn1cnc2sc(C(=O)N(Cc3ccc(N(C)C)cc3)Cc3ccco3)c(C)c2c1=O	Six1-Eya2 inh inconclusive, Akt phos inh -109.5%, CtBP-E1A blk inconclusive
O=S(c1cc(Cl)cc(Cl)c1O)c1cc(Cl)cc(Cl)c1O	Six1-Eya2 inh -92
Cc1ccc(CNC(=O)CCNS(=O)(=O)c2ccc3c(c2)c(=O)n(C)c(=O)n3C)cc1	none
COc1ccc(-c2coc3c(C)c4oc(=O)c(CCC(=O)O)c(C)c4cc23)cc1	Six1-Eya2 inh -77.2, CtBP-E1A blk -71.7
O=C(NC1=C(Nc2ccc(Cl)cc2)C(=O)c2ccccc2C1=O)c1ccccc1	Six1-Eya2 inh inconclusive, CtBP-E1A blk inconclusive
COCCNc1nnc(Cc2ccc(OC)c(OC)c2)c(=O)[nH]1	none
COc1ccccc1OCc1ccc(C(=O)N2CCN3CCCC3C2)cc1 (stereo not given)	Akt phos inh -105%
CC(C)OC(=O)C(C(=O)C(F)(F)F)c1cc(NS(=O)(=O)c2ccc3ccccc3c2)c2ccccc2c1O (stereo not given)	Six1-Eya2 inh inconclusive, CtBP-E1A blk -68
COc1ccc(CNc2ncnc3c2[nH]c2cc(OC)c(OC)cc23)cc1	Six1-Eya2 inh inconclusive, CtBP-E1A blk inconclusive
COc1ccc(C(=O)Nn2c(SCC(=O)NC3CCCCC3)nc3ccccc3c2=O)cc1	none
CSC1=C(C#N)C(CC(C)C)C2=C(CCCC2=O)N1 (stereo not given)	Akt phos inh -118%
COc1ccc(NC(=O)CCC(=O)c2cc(C)sc2C)cc1	CCT chaperon mod -42.6
COc1ccc([C@H]2CN(CCc3ccccc3)C(=O)[C@@H]2CC(=O)Nc2ccccc2)cc1	CCT chaperon mod -43
Cc1ccccc1NC(=O)CCCNC(=O)c1ccc(Cl)cc1	none
CCOC(=O)C1=C(C)NC2=C(C(=O)C(C(=O)OCC)C(c3cccc(OC)c3)C2)C1c1ccccn1 (stereo not given)	none
Cc1cc(SCC(=O)c2ccc3c(c2)OCO3)nc2ccccc12	CCT chaperon mod -69
CN(C)c1ccc(C=C2C=CC=C2)cc1	Six1-Eya2 inh -66
CCOc1ccccc1NC=C1C(=O)OC2(CCCCC2)OC1=O	CCT chaperon mod -38
COCCNc1nc(Nc2ccc(C#N)cc2)c2sccc2n1	none
Cn1c(C(=O)N2CCOCC2)cnc1Sc1ncc(C(F)(F)F)cc1Cl	Akt phos inh -113.7%
CN(C)C(=S)c1ccc2ccccc2n1	Akt phos inh -120%
O=C(CN(Cc1ccco1)C(=O)CNS(=O)(=O)c1ccc(F)cc1)NCc1ccccc1	none
OC(c1ccccn1)(c1ccccn1)c1ccccn1	Six1-Eya2 inh -85.1
O=C(N/N=C/c1c(O)ccc2ccccc12)C(=O)N1CCCC1	Six1-Eya2 inh -87, CtBP-E1A blk inconclusive
N#CCCN(/N=C/c1cccnc1)C1=NS(=O)(=O)c2ccccc21	none
Cc1c(C#N)c2ncn(CCCN(C)C)c(=O)c2n1-c1ccccc1	none
CCOc1ccc2c(c1)c(N=NC(=N)N)c(O)n2C	Six1-Eya2 inh -80, CtBP-E1A blk inconclusive
Cc1cc(C)c2cc3c(N)c(C(=O)Nc4c(C)[nH]c(=O)[nH]c4=O)sc3nc2c1	Six1-Eya2 inh -71
c1ccc(-c2cn(C[C@H]3CC[C@@H]([C@@H]4CC[C@H](Cn5cc(-c6ccccn6)nn5)O4)O3)nn2)nc1	Six1-Eya2 inh -87.4, CtBP-E1A blk -81.2
Nn1cnnc1N/N=C/c1cc(Br)cc(Br)c1O	Six1-Eya2 inh -92, CtBP-E1A blk -91
COc1ccc(Cc2nnc(NN)[nH]c2=O)cc1OC	Six1-Eya2 inh -91
COCCn1c(SCC(=O)N(C)c2ccccc2)nc2c([nH]c3ccccc32)c1=O	none
NS(=O)(=O)c1ccc(NC(=O)COC(=O)c2cc(Cl)ccc2[N+](=O)[O-])cc1	none
Cc1ccc(/C=N/Nc2cc(C)nc(NCc3ccccc3)n2)cc1	none
O=C1NN=C2CCCCCC12 (stereo not given)	none
CNc1cc(CS(=O)c2ccccc2)nc(-c2ccccc2)n1 (stereo not given)	Akt phos inh -123%
O=C1NC[C@H](CCCCN2CCN(CCc3ccccc3)C(=O)C2=O)N(CCC2CCCCC2)C1=O	none
O=C(Nc1cccc(S(=O)(=O)N2CCOCC2)c1)[C@@H]1CCCN1S(=O)(=O)c1ccc(Cl)cc1	Six1-Eya2 inh inconclusive, CtBP-E1A blk -65.1
C[C@@H]1CN([C@H](C)CO)C(=O)CCCn2cc(nn2)CO[C@H]1CN(C)S(=O)(=O)c1ccccc1C#N	none
Cc1cc(N/N=C/c2ccc(O)cc2)nc(NS(=O)(=O)c2ccccc2)n1	Six1-Eya2 inh -73, CtBP-E1A blk inconclusive
CC(=O)c1ccc(OCc2cc(C(=O)N3CCC(c4ccncc4)CC3)no2)cc1	CCT chaperon mod -49 (no result: CtBP-E1A blk)
Cc1ccc([C@H]2C[C@@H](n3cc(C4CC4)nn3)[C@H](O)CN2CC2CCCCC2)cc1	CCT chaperon mod -74
O=C(N/N=C/c1cc2c(cc1Cl)OCO2)c1cc(-c2ccccc2)n[nH]1	none
COc1cccc(-c2nc(NCc3cccnc3)c3ccccc3n2)c1O	none
O=[N+]([O-])c1ccc(Cl)cc1Sc1cccc2cccnc12	none
O=C(Oc1ccc(Br)cc1C(=S)N1CCOCC1)c1ccc([N+](=O)[O-])cc1[N+](=O)[O-]	Six1-Eya2 inh -94.3, CtBP-E1A blk inconclusive
O=C(CC[C@H]1O[C@@H](n2ccc(=O)[nH]c2=O)[C@H](O)[C@@H]1O)N[C@@H](Cc1ccccc1)C(=O)NCC1CCCO1 (stereo not given in full)	none
Cc1nc2ccccc2c(=O)n1NC(=O)c1ccccc1Br	none
CCOC(=O)N1CCN(C(=O)CCS(=O)(=O)c2ccc3c(c2)CC(C)N3C(=O)CC)CC1 (stereo not given)	CCT chaperon mod -77 (no result: Akt phos inh, CtBP-E1A blk)
CCOC(=O)Cn1c(=O)c(F)cn(Cc2ccc(OC)c([N+](=O)[O-])c2)c1=O	none
CN(C)c1ccc(NC(=S)c2ccccn2)cc1	Six1-Eya2 inh -88, CtBP-E1A blk -74
CCCCCC(=O)Nc1cccc2ccccc12	none
COc1ccccc1N(CC(=O)NC1CCCCC1)C(=O)c1csnn1	none
O=C(CN1CCCC1)N/N=C/c1c(O)ccc2ccccc12	Six1-Eya2 inh -90, CtBP-E1A blk -91
COC(=O)c1cc(S(=O)(=O)Nc2nn(C)c3ccccc23)oc1C	CCT chaperon mod -42.8
O=C(COC(=O)c1ccc(Cl)nc1)NC1CCCc2ccccc21 (stereo not given)	none
O=C(NCCN1CCOCC1)c1ccc(F)cc1	Akt phos inh -101%
CSc1ccc(CN2CCC(C)(Oc3ccccc3)C2)cc1 (stereo not given)	none
COc1ccc(C(=O)NC(CCSC)C(=O)N2CCCCCC2)cc1 (stereo not given)	none
